According to PMC12820563, “FoxP3 forms a head-to-head dimer in vivo and stabilizes its multimerization on adjacent microsatellites”:
Whole data set: some 16,000 sequences, median “rpm ratio (pull-down/input)” near 0.5, cut for the highest 2% near 5.5. Shown is part of a subset that was picked to be rich in the highest values.

target: T1, MBP-FoxP3dN (Mus musculus, UniProt Q99JB6 188-423); assay: PD-seq (MBP pull-down with sequencing); 20 mM Tris-HCl pH 7.5, 100 mM NaCl, 1.5 mM MgCl2, 0.4 uM protein, 0.1 uM dsDNA library, 30 min, room temperature, amylose pull-down; high values mean tight binding; conditions: protein: recombinant; tags: His6-MBP; chain copies: 2; dsDNA, one strand shown
T1 sequence: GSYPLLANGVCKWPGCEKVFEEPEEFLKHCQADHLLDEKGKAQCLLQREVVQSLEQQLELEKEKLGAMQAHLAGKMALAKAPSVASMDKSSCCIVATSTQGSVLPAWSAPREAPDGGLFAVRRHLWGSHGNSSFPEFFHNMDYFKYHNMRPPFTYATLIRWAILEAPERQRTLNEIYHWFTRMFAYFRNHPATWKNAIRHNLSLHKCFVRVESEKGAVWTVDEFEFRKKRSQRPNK
Method in brief: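 Binding is given as reads-per-million enrichment, pull-down over input, with replicates pooled. The bait was an N-terminus-lacking mouse FoxP3 or FoxP1 fragment with a His6-MBP tag, expressed in E. coli and used at 0.4 µM with 0.1 µM Klenow-filled degenerate double-stranded DNA library for 30 min at room temperature in Tris pH 7.5 buffer with NaCl and MgCl2. Amylose resin pull-down with three washes was followed by proteinase K release, PCR barcoding and Illumina sequencing.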

Sequence | binding signal
GATGATTGTTCTCCCAGCTGATGAATTTGGATACTCGAGTAAACAAATTTTCCTAATCTTTCTGTTCAAGCGCCATCTAC | 1.85 RPM ratio (pull-down/input)
GATGATTGTTCTCCCAGCTGATGAATTTCTTGCGTCGAGTAAACAAATTTTCCTAATCTTTCTGTTCAAGCGCCATCTAC | 0.535 RPM ratio (pull-down/input)
GATGATTGTTCTCCCAGCTGATGAATTGCTGTTTTCGAGTAAACAAATTTTCCTAATCTTTCTGTTCAAGCGCCATCTAC | 2.65 RPM ratio (pull-down/input)
GATGATTGTTCTCCCAGCTGATGAATTTGGTGCATCGAGTAAACAAATTTTCCTAATCTTTCTGTTCAAGCGCCATCTAC | 1.86 RPM ratio (pull-down/input)
GATGATTGTTCTCCCAGCTGATGAATTTAGCCCGTCGAGTAAACAAATTTTCCTAATCTTTCTGTTCAAGCGCCATCTAC | 1.59 RPM ratio (pull-down/input)
GATGATTGTTCTCCCAGCTGATGAATTCGAGACATCGAGTAAACAAATTTTCCTAATCTTTCTGTTCAAGCGCCATCTAC | 0.446 RPM ratio (pull-down/input)
GATGATTGTTCTCCCAGCTGATGAATTTATTACGTCGAGTAAACAAATTTTCCTAATCTTTCTGTTCAAGCGCCATCTAC | 1.22 RPM ratio (pull-down/input)
GATGATTGTTCTCCCAGCTGATGAATTCAGACATTCGAGTAAACAAATTTTCCTAATCTTTCTGTTCAAGCGCCATCTAC | 0.869 RPM ratio (pull-down/input)
GATGATTGTTCTCCCAGCTGATGAATTGGTGAATTCGAGTAAACAAATTTTCCTAATCTTTCTGTTCAAGCGCCATCTAC | 0.867 RPM ratio (pull-down/input)
GATGATTGTTCTCCCAGCTGATGAATTGGCATCTTCGAGTAAACAAATTTTCCTAATCTTTCTGTTCAAGCGCCATCTAC | 4.07 RPM ratio (pull-down/input)
GATGATTGTTCTCCCAGCTGATGAATTGTGGTACTCGAGTAAACAAATTTTCCTAATCTTTCTGTTCAAGCGCCATCTAC | 1.06 RPM ratio (pull-down/input)
GATGATTGTTCTCCCAGCTGATGAATTAGAATAGTCGAGTAAACAAATTTTCCTAATCTTTCTGTTCAAGCGCCATCTAC | 0.342 RPM ratio (pull-down/input)
GATGATTGTTCTCCCAGCTGATGAATTTGCATCTTCGAGTAAACAAATTTTCCTAATCTTTCTGTTCAAGCGCCATCTAC | 7.16 RPM ratio (pull-down/input)
GATGATTGTTCTCCCAGCTGATGAATTTCGCCTCTCGAGTAAACAAATTTTCCTAATCTTTCTGTTCAAGCGCCATCTAC | 6.04 RPM ratio (pull-down/input)
GATGATTGTTCTCCCAGCTGATGAATTTCCGCCTTCGAGTAAACAAATTTTCCTAATCTTTCTGTTCAAGCGCCATCTAC | 3.28 RPM ratio (pull-down/input)
GATGATTGTTCTCCCAGCTGATGAATTGTATTTATCGAGTAAACAAATTTTCCTAATCTTTCTGTTCAAGCGCCATCTAC | 6.83 RPM ratio (pull-down/input)

Sequence | binding signal
GATGATTGTTCTCCCAGCTGATGAATTTCGGCATTCGAGTAAACAAATTTTCCTAATCTTTCTGTTCAAGCGCCATCTAC | 5.76 RPM ratio (pull-down/input)
GATGATTGTTCTCCCAGCTGATGAATTGTGATGATCGAGTAAACAAATTTTCCTAATCTTTCTGTTCAAGCGCCATCTAC | 2.48 RPM ratio (pull-down/input)
GATGATTGTTCTCCCAGCTGATGAATTACAACCGTCGAGTAAACAAATTTTCCTAATCTTTCTGTTCAAGCGCCATCTAC | 0.497 RPM ratio (pull-down/input)
GATGATTGTTCTCCCAGCTGATGAATTCGTCAGGTCGAGTAAACAAATTTTCCTAATCTTTCTGTTCAAGCGCCATCTAC | 0.551 RPM ratio (pull-down/input)
GATGATTGTTCTCCCAGCTGATGAATTCATTGAATCGAGTAAACAAATTTTCCTAATCTTTCTGTTCAAGCGCCATCTAC | 0.267 RPM ratio (pull-down/input)
GATGATTGTTCTCCCAGCTGATGAATTCTTGACCTCGAGTAAACAAATTTTCCTAATCTTTCTGTTCAAGCGCCATCTAC | 0.216 RPM ratio (pull-down/input)
GATGATTGTTCTCCCAGCTGATGAATTAACTGTTTCGAGTAAACAAATTTTCCTAATCTTTCTGTTCAAGCGCCATCTAC | 0.641 RPM ratio (pull-down/input)
GATGATTGTTCTCCCAGCTGATGAATTGACGTCTTCGAGTAAACAAATTTTCCTAATCTTTCTGTTCAAGCGCCATCTAC | 0.448 RPM ratio (pull-down/input)
GATGATTGTTCTCCCAGCTGATGAATTACTTCACTCGAGTAAACAAATTTTCCTAATCTTTCTGTTCAAGCGCCATCTAC | 0.319 RPM ratio (pull-down/input)
GATGATTGTTCTCCCAGCTGATGAATTCGCGCCATCGAGTAAACAAATTTTCCTAATCTTTCTGTTCAAGCGCCATCTAC | 2.63 RPM ratio (pull-down/input)
GATGATTGTTCTCCCAGCTGATGAATTGGAGTACTCGAGTAAACAAATTTTCCTAATCTTTCTGTTCAAGCGCCATCTAC | 0.523 RPM ratio (pull-down/input)
GATGATTGTTCTCCCAGCTGATGAATTGTGGAAGTCGAGTAAACAAATTTTCCTAATCTTTCTGTTCAAGCGCCATCTAC | 0.274 RPM ratio (pull-down/input)
GATGATTGTTCTCCCAGCTGATGAATTTGCATCATCGAGTAAACAAATTTTCCTAATCTTTCTGTTCAAGCGCCATCTAC | 6.33 RPM ratio (pull-down/input)
GATGATTGTTCTCCCAGCTGATGAATTCTGTGTTTCGAGTAAACAAATTTTCCTAATCTTTCTGTTCAAGCGCCATCTAC | 3.31 RPM ratio (pull-down/input)
GATGATTGTTCTCCCAGCTGATGAATTCGGCAGCTCGAGTAAACAAATTTTCCTAATCTTTCTGTTCAAGCGCCATCTAC | 1.36 RPM ratio (pull-down/input)
GATGATTGTTCTCCCAGCTGATGAATTATTAGCGTCGAGTAAACAAATTTTCCTAATCTTTCTGTTCAAGCGCCATCTAC | 0.786 RPM ratio (pull-down/input)
